Experimental data as given in PubChem BioAssay AID1159580 (chemical genetic matrix, 2015).
In all, about 5,500 compounds went through this assay and about 2,000 (36%) were called active. Inconclusive results (about 18%) are left out. No stated cut-off is given here; in the data, active means normalized growth mostly below about 0.91 (no sharp cut-off); inconclusive means no clear call, values can overlap the other calls; inactive means mostly above about 0.92. This is one part of the list.

Test: chemical genetic growth profiling, strain panel (AID 1159580);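 further: tested at 20 µM; growth read once vehicle control cultures reached saturation at 30 °C; 1 = growth at the plate median or of vehicle wells; lower values mean less growth of the strain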
Settings: growth OD

Measured: normalized growth

CC[C@@H](C(=O)C(C)[C@@H](O)[C@H](C)CCc1ccc(C)c(O)c1C(=O)O)C1OC(CC)(C2CC[C@](O)(CC)[C@H](C)O2)C[C@@H]1C (some centres undefined)
active: S. cerevisiae deletion strains, locus YKL085W, strain MDH1 (second series), active compounds read low 1.28 [resistant] | S. cerevisiae deletion strains, locus YKL085W, strain MDH1, active compounds read low 1.28 [resistant] | S. cerevisiae deletion strains, locus YLL001W, strain dnm1, active compounds read low 1.1 [resistant] | S. cerevisiae deletion strains, locus YMR231W, strain pep5, active compounds read low 0.208 | S. cerevisiae deletion strains, locus YOR106W, strain vam3, active compounds read low 0.557 | S. cerevisiae deletion strains, locus YOR270C, strain vph1, active compounds read low 0.597
inactive: S. cerevisiae deletion strains, locus YJR043C, strain POL32, active compounds read low 1.02 | S. cerevisiae deletion strains, locus YJR066W, strain TOR1, active compounds read low 0.928 | S. cerevisiae deletion strains, locus YJR075W, strain HOC1, active compounds read low 1.01 | S. cerevisiae deletion strains, locus YKL068W, active compounds read low 1 | S. cerevisiae deletion strains, locus YKL160W, strain elf1, active compounds read low 1.05 | S. cerevisiae deletion strains, locus YKL190W, strain CNB1, active compounds read low 1 | S. cerevisiae deletion strains, locus YKR001C, strain vps1, active compounds read low 1.04 | S. cerevisiae deletion strains, locus YKR026C, strain gcn3, active compounds read low 1.07 | S. cerevisiae deletion strains, locus YKR091W, strain srl3, active compounds read low 1.07 | S. cerevisiae deletion strains, locus YLL026W, active compounds read low 1.06 | S. cerevisiae deletion strains, locus YLL041C, strain sdh2, active compounds read low 1.05 | S. cerevisiae deletion strains, locus YLR027C, strain aat2, active compounds read low 1.05 | S. cerevisiae deletion strains, locus YLR039C, strain RIC1, active compounds read low 1.26 | S. cerevisiae deletion strains, locus YLR058C, strain SHM2, active compounds read low 1.02 | S. cerevisiae deletion strains, locus YLR102C, strain apc9, active compounds read low 1.03 | S. cerevisiae deletion strains, locus YLR113W, strain HOG1, active compounds read low 0.964 | S. cerevisiae deletion strains, locus YLR221C, strain rsa3, active compounds read low 1.06 | S. cerevisiae deletion strains, locus YLR258W, strain gsy2, active compounds read low 1.06 | S. cerevisiae deletion strains, locus YLR262C, strain YPT6 (second series), active compounds read low 1.08 | S. cerevisiae deletion strains, locus YLR262C, strain YPT6, active compounds read low 1.34 | S. cerevisiae deletion strains, locus YLR268W, strain sec22, active compounds read low 0.996 | S. cerevisiae deletion strains, locus YLR320W, strain mms22, active compounds read low 1.05 | S. cerevisiae deletion strains, locus YLR330W, strain CHS5, active compounds read low 1.04 | S. cerevisiae deletion strains, locus YLR342W, strain FKS1 (second series), active compounds read low 0.97 | S. cerevisiae deletion strains, locus YLR342W, strain FKS1, active compounds read low 1.05 | S. cerevisiae deletion strains, locus YLR357W, strain rsc2, active compounds read low 1.12 | S. cerevisiae deletion strains, locus YLR370C, strain arc18, active compounds read low 1.04 | S. cerevisiae deletion strains, locus YLR371W, strain rom2, active compounds read low 1 | S. cerevisiae deletion strains, locus YLR384C, strain iki3, active compounds read low 1.08 | S. cerevisiae deletion strains, locus YLR418C, strain cdc73, active compounds read low 0.959 | S. cerevisiae deletion strains, locus YML016C, strain PPZ1, active compounds read low 1.03 | S. cerevisiae deletion strains, locus YML032C, strain rad52, active compounds read low 1 | S. cerevisiae deletion strains, locus YML120C, strain ndi1, active compounds read low 1.07 | S. cerevisiae deletion strains, locus YML124C, strain tub3, active compounds read low 1.03 | S. cerevisiae deletion strains, locus YMR058W, strain fet3, active compounds read low 1.04 | S. cerevisiae deletion strains, locus YMR078C, strain ctf18, active compounds read low 1.06 | S. cerevisiae deletion strains, locus YMR125W, strain sto1, active compounds read low 1.08 | S. cerevisiae deletion strains, locus YMR129W, active compounds read low 1.07 | S. cerevisiae deletion strains, locus YMR205C, strain PFK2, active compounds read low 1.04 | S. cerevisiae deletion strains, locus YMR223W, strain ubp8, active compounds read low 0.996 | S. cerevisiae deletion strains, locus YMR307W, strain GAS1, active compounds read low 0.967 | S. cerevisiae deletion strains, locus YNL067W, strain RPL9B, active compounds read low 1.02 | S. cerevisiae deletion strains, locus YNL071W, strain lat1, active compounds read low 1.06 | S. cerevisiae deletion strains, locus YNL153C, strain GIM3, active compounds read low 1.04 | S. cerevisiae deletion strains, locus YNL183C, strain NPR1, active compounds read low 0.923 | S. cerevisiae deletion strains, locus YNL209W, strain ssb2, active compounds read low 1.07 | S. cerevisiae deletion strains, locus YNL233W, strain BNI4, active compounds read low 1.02 | S. cerevisiae deletion strains, locus YNL248C, strain rpa49, active compounds read low 1.05 | S. cerevisiae deletion strains, locus YNL250W, strain rad50, active compounds read low 0.997 | S. cerevisiae deletion strains, locus YNL271C, strain bni1, active compounds read low 0.996 | S. cerevisiae deletion strains, locus YNL298W, strain CLA4, active compounds read low 0.978 | S. cerevisiae deletion strains, locus YNL307C, strain MCK1, active compounds read low 1.05 | S. cerevisiae deletion strains, locus YNL322C, strain KRE1 (second series), active compounds read low 1.08 | S. cerevisiae deletion strains, locus YNL322C, strain KRE1, active compounds read low 1.02 | S. cerevisiae deletion strains, locus YNR049C, strain mso1, active compounds read low 1.07 | S. cerevisiae deletion strains, locus YNR052C, strain pop2, active compounds read low 1.01 | S. cerevisiae deletion strains, locus YOL006C, strain TOP1, active compounds read low 0.716 | S. cerevisiae deletion strains, locus YOL012C, strain htz1 1.09 | S. cerevisiae deletion strains, locus YOL147C, strain pex11, active compounds read low 1.02 | S. cerevisiae deletion strains, locus YOR001W, strain rrp6, active compounds read low 1.01 | S. cerevisiae deletion strains, locus YOR061W, strain CKA2, active compounds read low 1 | S. cerevisiae deletion strains, locus YOR069W, strain VPS5, active compounds read low 1.02 | S. cerevisiae deletion strains, locus YOR070C, strain gyp1, active compounds read low 1.06 | S. cerevisiae deletion strains, locus YOR080W, strain dia2, active compounds read low 1.06 | S. cerevisiae deletion strains, locus YOR083W, strain WHI5, active compounds read low 1.07 | S. cerevisiae deletion strains, locus YOR136W, strain idh2, active compounds read low 1.02 | S. cerevisiae deletion strains, locus YOR144C, strain elg1, active compounds read low 1.02 | S. cerevisiae deletion strains, locus YOR184W, strain ser1, active compounds read low 0.997 | S. cerevisiae deletion strains, locus YOR231W, strain MKK1, active compounds read low 0.963 | S. cerevisiae deletion strains, locus YOR265W, strain rbl2, active compounds read low 1.05 | S. cerevisiae deletion strains, locus YOR290C, strain snf2, active compounds read low 1.06 | S. cerevisiae deletion strains, locus YOR316C, strain cot1, active compounds read low 1.03 | S. cerevisiae deletion strains, locus YPL051W, strain arl3, active compounds read low 0.944 | S. cerevisiae deletion strains, locus YPL078C, strain atp4, active compounds read low 1.05 | S. cerevisiae deletion strains, locus YPL106C, strain sse1, active compounds read low 1.09 | S. cerevisiae deletion strains, locus YPL240C, strain hsp82, active compounds read low 1.06 | S. cerevisiae deletion strains, locus YPL256C, strain CLN2, active compounds read low 0.982 | S. cerevisiae deletion strains, locus YPR119W, strain clb2, active compounds read low 1.05 | S. cerevisiae deletion strains, locus YPR141C, strain kar3, active compounds read low 1.02 | S. cerevisiae deletion strains, locus YPR163C, strain tif3, active compounds read low 1.07 | S. cerevisiae deletion strains, locus YPR167C, strain met16, active compounds read low 1.02 | S. cerevisiae deletion strains, strain wtn01, active compounds read low 1.02 | S. cerevisiae strains, strain wild type, active compounds read low 1.01
